# Measured values reported in PubChem BioAssay AID764 (NMMLSC, 2007).
# In all, about 190,000 compounds went through this assay and about 220 (0.12%) were called active. Inconclusive results (about 2%) are left out.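 Rule for the calls: active = GTP binding at least 20 percentage points away from the 100% baseline, in either direction, so actives lie on both sides; inconclusive = Compound likely fluorescent itself, or too few beads counted; inactive = the rest.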 The full list was thinned out, with actives kept by preference.
# Target: Ras-related C3 botulinum toxin substrate 1 (Homo sapiens) (UniProt P63000)
# Assay: GTP binding modulators of activated mutant Rac1, primary screen, biochemical, bead-based flow cytometry, multiplex, fluorescent GTP (AID 764)
# Settings: GST-Rac1 activated beads, at 10 µM, actives lie on both sides, 100% means binding = to untreated wells
row,Compound,percent activity (GTP binding)
1,COc1ccc(C2=NN(C(=O)CCC(=O)O)C(c3cccs3)C2)cc1OC (configuration not stated),96% (inactive)
2,CCOC(=O)N1CCN(CCC(=O)Nc2cc(OC)ccc2OC)CC1,96% (inactive)
3,Cc1ccc(Nc2c(F)c(F)c(F)c(F)c2C(=O)O)c(C)c1,139% [activator] (active)
4,CCOC(=O)c1[nH]cnc1C(=O)Nc1ccccc1C,95% (inactive)
5,O=C(Nc1nnc(Cc2ccccc2)s1)c1cnccn1,99% (inactive)
6,O=C(c1ccncc1)N1CCN(c2ccc3ccccc3n2)CC1,98% (inactive)
7,Cc1cc(C(=O)CC#N)c(C)n1-c1c(C)n(C)n(-c2ccccc2)c1=O,96% (inactive)
8,COc1ccc(N2CCN(C(C)=C3C(=O)c4ccccc4C3=O)CC2)cc1,92% (inactive)
9,CC[n+]1c(C)n(-c2ccccc2)c2ccc(NC(C)=O)cc21,96% (inactive)
10,S=C(Nc1ccc(Br)cc1Cl)N1CCC2(CC1)OCCO2,98% (inactive)
11,CC(=O)C1C(c2ccc(Cl)cc2)c2c(n[nH]c2C)CC1(C)O (configuration not stated),97% (inactive)
12,COc1ccc(-c2nc(N)sc2C2(O)C(=O)Nc3c(Br)cc(F)cc32)cc1OC (configuration not stated),95% (inactive)
13,Cc1ccc(CSCC(N)C(=O)O)cc1 (configuration not stated),97% (inactive)
14,Cc1nc2ccccn2c1C(=O)NN=C1CCN(C)CC1,98% (inactive)
15,COc1ccc(C(=O)/C=C/c2ccc(OC3CSC3)cc2)cc1,95% (inactive)
16,CC(C)(C)NC(=O)NC(=O)COC(=O)C1(C)CC1(Cl)Cl (configuration not stated),97% (inactive)
17,Cc1csc(NC(=O)Nc2ccccc2[N+](=O)[O-])n1,97% (inactive)
18,Cn1cccc1/C=C1\SC(=O)N(CC(=O)Nc2ccc(F)cc2)C1=O,95% (inactive)
19,Cn1c(CCC(=O)OCC(=O)NCc2ccccc2Cl)nc(=O)c2ccccc21,95% (inactive)
20,CCc1cc2c(=O)c(-c3nc4ccccc4n3C)c(CCCC(=O)O)oc2cc1OC(=O)C(C)(C)C,94% (inactive)
21,N=C1C(c2nc3ccccc3s2)=C(O)CN1NC(=O)c1ccc([N+](=O)[O-])cc1,84% (inactive)
22,Cc1ccc(C(=O)Nc2cccc3ncccc23)cc1[N+](=O)[O-],94% (inactive)
23,Cc1ccc(C(=O)CS(C)(=O)=O)cc1,99% (inactive)
24,COc1cccc(OC)c1C(=O)NC(=S)Nc1ccc(N2CCOCC2)c(Cl)c1,95% (inactive)
25,CCN(CC)S(=O)(=O)c1ccc(N2CCOCC2)c(NC(=O)C2COc3ccccc3O2)c1 (configuration not stated),97% (inactive)
26,CC(=O)c1ccc(NC(=S)N(Cc2ccccc2)C(C)C2CC2)cc1 (configuration not stated),93% (inactive)
27,COc1ccc(N2CCN(C(=O)CCSCc3ccccc3F)CC2)cc1,92% (inactive)
